# In the supplement of paper PMC12282887:
# ± gives the standard deviation of the averaged measurements.
# Columns and labels:
# Test in all cases: promoter activity interaction Z-score (Lux/OD deviation from empty-vector control); higher = stronger promoter induction by the compound
# [1] = system: E. coli BW25113 acrABp lux reporter
# Outline: (§1)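 Low-copy luxCDABE promoter reporters were carried by E. coli BW25113, either wild type or lacking one of three genes, grown in 40 µl LB Lennox in 384-well plates at 37°C. Each compound was run at four 1:2 dilutions in biological duplicates, with OD600 and luminescence read every 30 min for 12 h. Integration used 0–8 h for wild type and 1–9 h for deletion strains, and wells under 10% of the median growth value were removed. Luminescence normalised to growth was fitted against a control, and the Z-transformed residual is the score.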
# [2] = system: E. coli BW25113 micFp lux reporter
# Outline: as §1
# [3] = system: E. coli BW25113 ompFp lux reporter
# Outline: as §1
# [4] = system: E. coli BW25113 robp lux reporter
# Outline: as §1
# [5] = system: E. coli BW25113 soxSp lux reporter
# Outline: as §1
# [6] = system: E. coli BW25113 tolCp lux reporter
# Outline: as §1
# [7] = 24.6 µg/ml, genetic background: wild type
# [8] = 24.6 µg/ml, genetic background: ΔmarA
# [9] = 24.6 µg/ml, genetic background: Δrob
# [10] = 24.6 µg/ml, genetic background: ΔsoxS
# [11] = 49.3 µg/ml, genetic background: wild type
# [12] = 49.3 µg/ml, genetic background: ΔmarA
# [13] = 49.3 µg/ml, genetic background: Δrob
# [14] = 49.3 µg/ml, genetic background: ΔsoxS
# [15] = 98.6 µg/ml, genetic background: wild type
# [16] = 98.6 µg/ml, genetic background: ΔmarA
# [17] = 98.6 µg/ml, genetic background: Δrob
# [18] = 98.6 µg/ml, genetic background: ΔsoxS
# [19] = 197.1 µg/ml, genetic background: wild type
# [20] = 3.7 µg/ml, genetic background: wild type
# [21] = 3.7 µg/ml, genetic background: ΔmarA
# [22] = 3.7 µg/ml, genetic background: Δrob
# [23] = 3.7 µg/ml, genetic background: ΔsoxS
# [24] = 7.5 µg/ml, genetic background: wild type
# [25] = 7.5 µg/ml, genetic background: ΔmarA
# [26] = 7.5 µg/ml, genetic background: Δrob
# [27] = 7.5 µg/ml, genetic background: ΔsoxS
# [28] = 15 µg/ml, genetic background: wild type
# [29] = 15 µg/ml, genetic background: ΔmarA
# [30] = 15 µg/ml, genetic background: Δrob
# [31] = 15 µg/ml, genetic background: ΔsoxS
compound,measurement,setting,value
CC[n+]1c(-c2ccccc2)c2cc(N)ccc2c2ccc(N)cc21 [Ethidiumbromide],promoter activity interaction Z-score,[1]; [7],0.326 ± 0.22
same,promoter activity interaction Z-score,[1]; [8],0.524 ± 0.7
same,promoter activity interaction Z-score,[1]; [9],0.354 ± 0.098
same,promoter activity interaction Z-score,[1]; [10],-0.0764 ± 0.31
same,promoter activity interaction Z-score,[1]; [11],0.808 ± 0.11
same,promoter activity interaction Z-score,[1]; [12],1.18 ± 0.92
same,promoter activity interaction Z-score,[1]; [13],0.756 ± 0.029
same,promoter activity interaction Z-score,[1]; [14],0.5305 ± 0.0051
same,promoter activity interaction Z-score,[1]; [15],1.2 ± 0.53
same,promoter activity interaction Z-score,[1]; [16],0.599 ± 1.3
same,promoter activity interaction Z-score,[1]; [17],0.819 ± 0.29
same,promoter activity interaction Z-score,[1]; [18],0.475 ± 0.05
same,promoter activity interaction Z-score,[2]; [7],0.89 ± 0.25
same,promoter activity interaction Z-score,[2]; [8],0.0467 ± 0.069
same,promoter activity interaction Z-score,[2]; [9],0.437 ± 0.23
same,promoter activity interaction Z-score,[2]; [10],0.0133 ± 0.038
same,promoter activity interaction Z-score,[2]; [11],1.09 ± 0.86
same,promoter activity interaction Z-score,[2]; [12],0.0126 ± 0.13
same,promoter activity interaction Z-score,[2]; [13],0.436 ± 0.016
same,promoter activity interaction Z-score,[2]; [14],0.338 ± 0.11
same,promoter activity interaction Z-score,[2]; [15],0.763 ± 1.3
same,promoter activity interaction Z-score,[2]; [16],-0.124 ± 0.015
same,promoter activity interaction Z-score,[2]; [17],0.377 ± 0.036
same,promoter activity interaction Z-score,[2]; [18],-0.366 ± 0.13
same,promoter activity interaction Z-score,[2]; [19],1.24
same,promoter activity interaction Z-score,[3]; [7],0.291 ± 0.39
same,promoter activity interaction Z-score,[3]; [8],0.262 ± 0.15
same,promoter activity interaction Z-score,[3]; [9],0.428 ± 0.57
same,promoter activity interaction Z-score,[3]; [10],-0.386 ± 0.08
same,promoter activity interaction Z-score,[3]; [11],0.79 ± 0.52
same,promoter activity interaction Z-score,[3]; [12],0.776 ± 0.33
same,promoter activity interaction Z-score,[3]; [13],0.612 ± 0.19
same,promoter activity interaction Z-score,[3]; [14],0.772 ± 0.8
same,promoter activity interaction Z-score,[3]; [15],0.327 ± 1.1
same,promoter activity interaction Z-score,[3]; [16],0.808 ± 0.52
same,promoter activity interaction Z-score,[3]; [17],-0.58 ± 0.54
same,promoter activity interaction Z-score,[3]; [18],-0.257 ± 0.67
same,promoter activity interaction Z-score,[4]; [7],0.277 ± 0.67
same,promoter activity interaction Z-score,[4]; [8],0.595 ± 0.36
same,promoter activity interaction Z-score,[4]; [9],0.758 ± 0.77
same,promoter activity interaction Z-score,[4]; [10],1.25 ± 1.1
same,promoter activity interaction Z-score,[4]; [11],-0.152 ± 0.42
same,promoter activity interaction Z-score,[4]; [12],1.37 ± 0.033
same,promoter activity interaction Z-score,[4]; [13],-0.413 ± 0.32
same,promoter activity interaction Z-score,[4]; [14],0.804 ± 0.45
same,promoter activity interaction Z-score,[4]; [15],-0.356 ± 0.7
same,promoter activity interaction Z-score,[4]; [16],-0.204 ± 0.19
same,promoter activity interaction Z-score,[4]; [17],-1.46 ± 0.089
same,promoter activity interaction Z-score,[4]; [18],-0.959 ± 1.1
same,promoter activity interaction Z-score,[5]; [7],0.555 ± 0.028
same,promoter activity interaction Z-score,[5]; [8],0.911 ± 0.17
same,promoter activity interaction Z-score,[5]; [9],0.717 ± 0.25
same,promoter activity interaction Z-score,[5]; [10],1.38 ± 0.36
same,promoter activity interaction Z-score,[5]; [11],1.31 ± 0.084
same,promoter activity interaction Z-score,[5]; [12],1.5169 ± 0.00016
same,promoter activity interaction Z-score,[5]; [13],1.38 ± 0.24
same,promoter activity interaction Z-score,[5]; [14],2.47 ± 0.14
same,promoter activity interaction Z-score,[5]; [15],1.8 ± 0.019
same,promoter activity interaction Z-score,[5]; [16],2.07 ± 0.081
same,promoter activity interaction Z-score,[5]; [17],2.14 ± 0.22
same,promoter activity interaction Z-score,[5]; [18],3.77 ± 0.59
same,promoter activity interaction Z-score,[5]; [19],0.127 ± 0.036
same,promoter activity interaction Z-score,[6]; [7],-0.0407 ± 0.73
same,promoter activity interaction Z-score,[6]; [8],0.142 ± 0.75
same,promoter activity interaction Z-score,[6]; [9],-0.711 ± 0.15
same,promoter activity interaction Z-score,[6]; [10],0.75 ± 0.61
same,promoter activity interaction Z-score,[6]; [11],0.059 ± 0.45
same,promoter activity interaction Z-score,[6]; [12],0.836 ± 0.52
same,promoter activity interaction Z-score,[6]; [13],-0.973 ± 1
same,promoter activity interaction Z-score,[6]; [14],0.167 ± 0.58
same,promoter activity interaction Z-score,[6]; [15],0.025 ± 1.1
same,promoter activity interaction Z-score,[6]; [16],-0.192 ± 0.57
same,promoter activity interaction Z-score,[6]; [17],-0.394 ± 0.42
same,promoter activity interaction Z-score,[6]; [18],0.815 ± 0.81
same,promoter activity interaction Z-score,[6]; [19],-0.153 ± 0.69
same,promoter activity interaction Z-score,"[6]; 197.1 µg/ml, genetic background: ΔsoxS",-1.48 ± 0.4
CC[C@H]1OC(=O)[C@H](C)[C@@H](O[C@H]2C[C@@](C)(OC)[C@@H](O)[C@H](C)O2)[C@H](C)[C@@H](O[C@@H]2O[C@H](C)C[C@H](N(C)C)[C@H]2O)[C@](C)(OC)C[C@@H](C)C(=O)[C@H](C)[C@@H](O)[C@]1(C)O [Clarithromycin],promoter activity interaction Z-score,[1]; [20],2.75 ± 0.78
same,promoter activity interaction Z-score,[1]; [21],-0.666 ± 0.051
same,promoter activity interaction Z-score,[1]; [22],2.53 ± 0.28
same,promoter activity interaction Z-score,[1]; [23],3.99 ± 2.9
same,promoter activity interaction Z-score,[1]; [24],4.86 ± 2
same,promoter activity interaction Z-score,[1]; [25],0.0124 ± 0.014
same,promoter activity interaction Z-score,[1]; [26],3.88 ± 1.1
same,promoter activity interaction Z-score,[1]; [27],5.27 ± 0.95
same,promoter activity interaction Z-score,[1]; [28],6.01 ± 2.6
same,promoter activity interaction Z-score,[1]; [29],5.11
same,promoter activity interaction Z-score,[1]; [30],8.62 ± 0.52
same,promoter activity interaction Z-score,[1]; [31],7.67 ± 6.7
same,promoter activity interaction Z-score,[2]; [20],0.345 ± 0.84
same,promoter activity interaction Z-score,[2]; [21],-0.264 ± 0.18
same,promoter activity interaction Z-score,[2]; [22],0.13 ± 0.36
same,promoter activity interaction Z-score,[2]; [23],0.346 ± 0.31
same,promoter activity interaction Z-score,[2]; [24],-0.0809 ± 0.56
same,promoter activity interaction Z-score,[2]; [25],-0.345 ± 0.18
same,promoter activity interaction Z-score,[2]; [26],0.0824 ± 0.022
same,promoter activity interaction Z-score,[2]; [27],-0.272 ± 0.94
same,promoter activity interaction Z-score,[2]; [28],-2.17 ± 0.33
same,promoter activity interaction Z-score,[2]; [29],-0.213 ± 0.3
same,promoter activity interaction Z-score,[2]; [30],-0.078 ± 0.014
same,promoter activity interaction Z-score,[3]; [20],4.02 ± 1.8
same,promoter activity interaction Z-score,[3]; [21],2.83 ± 2.5
same,promoter activity interaction Z-score,[3]; [22],3.22 ± 1.5
same,promoter activity interaction Z-score,[3]; [23],4.01 ± 1.6
same,promoter activity interaction Z-score,[3]; [24],4.44 ± 2.9
same,promoter activity interaction Z-score,[3]; [25],4.37 ± 4.9
same,promoter activity interaction Z-score,[3]; [26],3.77 ± 4.2
same,promoter activity interaction Z-score,[3]; [27],3.43 ± 1.9
same,promoter activity interaction Z-score,[3]; [28],-0.0263 ± 3.9
same,promoter activity interaction Z-score,[3]; [30],-0.772
same,promoter activity interaction Z-score,[3]; [31],-2.44
same,promoter activity interaction Z-score,[4]; [20],-1.9 ± 0.13
same,promoter activity interaction Z-score,[4]; [21],-2.77 ± 0.23
same,promoter activity interaction Z-score,[4]; [22],-1.66 ± 0.048
same,promoter activity interaction Z-score,[4]; [23],-2.35 ± 0.33
same,promoter activity interaction Z-score,[4]; [24],-2.21 ± 0.12
same,promoter activity interaction Z-score,[4]; [25],-2.09 ± 0.24
same,promoter activity interaction Z-score,[4]; [26],-2.11 ± 0.083
same,promoter activity interaction Z-score,[4]; [27],-1.66 ± 0.9
same,promoter activity interaction Z-score,[4]; [28],-4.75 ± 0.23
same,promoter activity interaction Z-score,[4]; [29],-0.357 ± 0.99
same,promoter activity interaction Z-score,[4]; [30],-1.4
same,promoter activity interaction Z-score,[5]; [20],0.201 ± 0.071
same,promoter activity interaction Z-score,[5]; [21],0.637 ± 0.17
same,promoter activity interaction Z-score,[5]; [22],0.258 ± 0.11
same,promoter activity interaction Z-score,[5]; [23],3.14 ± 1.1
same,promoter activity interaction Z-score,[5]; [24],1.35 ± 0.47
same,promoter activity interaction Z-score,[5]; [25],1.62 ± 0.14
same,promoter activity interaction Z-score,[5]; [26],1.1974 ± 0.00038
same,promoter activity interaction Z-score,[5]; [27],3.99 ± 0.81
same,promoter activity interaction Z-score,[5]; [28],0.664 ± 0.51
same,promoter activity interaction Z-score,[5]; [29],2.07 ± 0.33
same,promoter activity interaction Z-score,[5]; [30],1.44 ± 0.33
same,promoter activity interaction Z-score,[5]; [31],1.96
same,promoter activity interaction Z-score,[6]; [20],1.16 ± 0.087
same,promoter activity interaction Z-score,[6]; [21],0.114 ± 1.9
same,promoter activity interaction Z-score,[6]; [22],0.468 ± 0.18
same,promoter activity interaction Z-score,[6]; [23],2.16 ± 2.1
same,promoter activity interaction Z-score,[6]; [24],3.8 ± 1.3
same,promoter activity interaction Z-score,[6]; [25],1.91 ± 0.99
same,promoter activity interaction Z-score,[6]; [26],1.62 ± 0.65
same,promoter activity interaction Z-score,[6]; [27],3.3 ± 1.4
same,promoter activity interaction Z-score,[6]; [28],0.0472 ± 0.77
same,promoter activity interaction Z-score,[6]; [29],0.874 ± 2.2
same,promoter activity interaction Z-score,[6]; [30],1.26 ± 0.65
same,promoter activity interaction Z-score,[6]; [31],3.6044 ± 0.00012
